The values that follow come from PubChem BioAssay (NCATS).

Records with an inconclusive call do not appear. The source made the active and inactive calls. Unless noted, the call rests on the fitted dose curve; in most records, active means well fitted inhibition curve with a large enough effect; inconclusive means small, poorly fitted or top-dose-only effect; inactive means flat fitted curve, though single readings scatter.

A short description of test [1]: qHTS drug screen for cell cycle checkpoint inhibitors in PARPi-resistant BRCA-mutant ovarian cancer cell lines. (AID 1963452; calls by dose curve). The conditions noted are these: PEO1/OlaR viability, CellTiter-Glo luminescence, 96 h, stronger effect = lower value. The method, boiled down: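 PEO1, PEO4 and PEO1/OlaR ovarian cancer cells, 600 per well, exposed 96 h at 37C to a dilution series. Viability read by CellTiter-Glo luminescence, normalized to DMSO and empty wells; activity summarized as Z-AUC.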

Test [2] in a line: qHTS for identification of novel therapeutic agents for treatment of microphthalmiaassociated transcription factor (MiT) renal cell carcinoma (RCC) (AID 1963991). The conditions noted are these: CellTiter-Glo, 48 h, stronger effect = lower value. The gist of the method:
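Three TFE3-fusion RCC cell lines (UOK109, UOK124, UOK145), 500 cells/well, were exposed to the 1912-compound MIPE 4.0 library for 48 hours at 37 C. Viability was read by CellTiter-Glo luminescence, normalised to DMSO (100%) and empty wells (0%), with 11-concentration curve fits.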

The nature of test [3]: qHTS profiling for inhibitors of Plasmodium falciparum proliferation (AID 504749).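 Further: 0% = DMSO vehicle and full inhibition = artemisinin control; nearly all actives have a fitted effect of over 60% in size.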 The conditions noted are these: P. falciparum in erythrocytes, SYBR Green DNA, 72 h. The method, boiled down:
(§1)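 In a 72 h erythrocytic culture (37 C, humidified, 5% CO2) at 2.5% hematocrit and 0.3% starting parasitemia, compounds were tested; SYBR Green I in detergent lysis buffer stained parasite DNA overnight.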

For another test, the system named is 3D7. The test is described as above. The conditions noted are these: P. falciparum in erythrocytes, SYBR Green DNA, 72 h; series mostly up to 28.7 µM. The gist of the method: as §1
The next test concerns AA1029. Described as above. The conditions noted are these: P. falciparum in erythrocytes, SYBR Green DNA, 72 h; series mostly up to 28.7 µM. The gist of the method:
as §1

Another test concerns AS120. Described as above. The conditions noted are these: P. falciparum in erythrocytes, SYBR Green DNA, 72 h; series mostly up to 28.7 µM. The method, boiled down: as §1
The subject of another test is ATS189. The description is as above. The conditions noted are these: P. falciparum in erythrocytes, SYBR Green DNA, 72 h; series mostly up to 28.7 µM. The gist of the method:
as §1

For a further test, the system named is ATS95. Described as above. The conditions noted are these: P. falciparum in erythrocytes, SYBR Green DNA, 72 h; series mostly up to 28.7 µM. The gist of the method:
as §1

Another test relates to C2A. Described as above. The conditions noted are these: P. falciparum in erythrocytes, SYBR Green DNA, 72 h; series mostly up to 28.7 µM. The method, boiled down: as §1
For the next test, the system named is CP185. Described as above. The conditions noted are these: P. falciparum in erythrocytes, SYBR Green DNA, 72 h; series mostly up to 28.7 µM. The method, boiled down:
as §1

Another test relates to CP192. The description is as above. The conditions noted are these: P. falciparum in erythrocytes, SYBR Green DNA, 72 h; series mostly up to 28.7 µM. The method, boiled down:
as §1

The next test relates to CP201. The description is as above. The conditions noted are these: P. falciparum in erythrocytes, SYBR Green DNA, 72 h; series mostly up to 28.7 µM. The method, boiled down: as §1
The next test has as its system CP191. Described as above. The conditions noted are these: P. falciparum in erythrocytes, SYBR Green DNA, 72 h; series mostly up to 28.7 µM. The method, boiled down:
as §1

For a further test, the system named is CP194. The description is as above. The conditions noted are these: P. falciparum in erythrocytes, SYBR Green DNA, 72 h; series mostly up to 28.7 µM. The gist of the method: as §1
The subject of a further test is 7G8. The description is as above. The conditions noted are these: P. falciparum in erythrocytes, SYBR Green DNA, 72 h; series mostly up to 28.7 µM. The method, boiled down:
as §1

Where [4] appears, read: measured here: PEO1 parental Z-AUC.
Where [5] appears, read: TFE3-RCC UOK109 viability, measured here: UOK109 Z-AUC.
The mark [6] stands for this setting: TFE3-RCC viability, measured here: UOK124 Z-AUC.
Setting [7] is: TFE3-RCC viability, measured here: UOK145 Z-AUC.
The mark [8] stands for this setting: at 28.7 µM (top of the series), parasite line A.
The mark [9] stands for this setting: at 28.7 µM (top of the series), parasite line B.

In the case of `COCCCOc1ccnc(CS(=O)c2nc3ccccc3[nH]2)c1C` (centres undefined), the Z-AUC in test [1] was -0.249 (inactive); in test [1] (setting [4]), -0.578; in test [1] (measured here: PEO4 Z-AUC) it was -0.176. In addition, the z-score in [2] (setting [5]) was 0.673; in test [2] (setting [6]), 0.741; in test [2] (setting [7]), 0.739. The activity, negative = inhibition is -29% (inactive) in test [3] (setting [8]) and -20.3% (inactive) in test [3] (setting [9]). Moreover, the Potency entry in the test on 3D7, with AA1029, with AS120, in the test on ATS189, with ATS95 and in the test with C2A was “inactive” each time. For the same compound, the Potency result with CP185, with CP192 and with CP201 was “inactive” throughout.
With `O=c1oc2cc(O)ccc2s1`, the Z-AUC in [1] was 0.214 (inactive); in [1] (setting [4]), 0.00456; in test [1] (measured here: PEO4 Z-AUC), 1.28. For the same compound, the z-score in test [2] (setting [5]) is 0.879; in [2] (setting [6]) it was 0.455; in test [2] (setting [7]), 1.32. Besides, the activity, negative = inhibition in [3] (setting [8]) is -2.41% (inactive); in test [3] (setting [9]) it was -10.3% (inactive). Also, the Potency result in the test with 3D7, with AA1029, in the test with AS120, with ATS189, in the test with ATS95 and with C2A was “inactive” in each case. Besides, the Potency entry with CP185, in the test on CP191, in the test with CP192, with CP194 and with CP201 was “inactive” each time.
With `CN1C(C(=O)Nc2ccccn2)=C(O)c2sccc2S1(=O)=O`, the Z-AUC in test [1] was 1.5 (inactive); in test [1] (setting [4]), 1.16; in test [1] (measured here: PEO4 Z-AUC), 1.02. In addition, the results for the z-score in test [2] (setting [5]), in test [2] (setting [6]) and in test [2] (setting [7]) were 1.14, 0.504 and 0.557, respectively. Further, the activity, negative = inhibition in test [3] (at 12.8 µM (top of the series), parasite line A) was -2.2% (inactive); in test [3] (at 12.8 µM (top of the series), parasite line B), -4.64% (inactive). Moreover, the Potency entry in the test with 3D7, with 7G8, in the test with AA1029, with AS120, in the test on ATS189 and in the test on ATS95 was “inactive” throughout. Further, the Potency result in the test with C2A, in the test with CP185, in the test with CP191, in the test on CP192, in the test on CP194 and in the test on CP201 was “inactive” in each case.
`CC1=C(C)C(=O)C(C(CCCCCC(=O)O)c2ccccc2)=C(C)C1=O` (centres undefined): the Z-AUC in test [1] was 0.121 (inactive); in [1] (setting [4]), 0.192; in test [1] (measured here: PEO4 Z-AUC), 0.237. For the same compound, the z-score is 0.248 in test [2] (setting [5]), 0.105 in test [2] (setting [6]) and -0.311 in test [2] (setting [7]). Moreover, the activity, negative = inhibition in test [3] (setting [8]) was -13.8% (inactive); in [3] (setting [9]), -26.9% (inactive). For the same compound, the Potency result in the test with 7G8, in the test on AA1029, in the test on ATS95, in the test with CP185, with CP191 and with CP192 was “inactive” each time. The Potency result with CP201 is “inactive”.
Turning to `CCC(C)(Oc1ccc(C2(c3ccc(OC(C)(CC)C(=O)O)cc3)CCCCC2)cc1)C(=O)O` (centres undefined), the Z-AUC in [1] is 0.486 (inactive); in test [1] (setting [4]), 0.92; in test [1] (measured here: PEO4 Z-AUC), 0.795. In addition, the activity, negative = inhibition is 2.31% (inactive) in test [3] (setting [8]) and -9.49% (inactive) in test [3] (setting [9]). The Potency entry in the test on 3D7, in the test with 7G8, in the test with AA1029, in the test with AS120, with ATS189 and in the test with ATS95 was “inactive” in each case. Moreover, the Potency result with C2A, in the test with CP185, with CP191, in the test on CP194 and in the test with CP201 was “inactive” throughout.
Regarding `CCCc1cc(=O)[nH]c(=S)[nH]1`, the Z-AUC in test [1] was -0.283 (inactive); in test [1] (setting [4]) it was -0.244; in [1] (measured here: PEO4 Z-AUC), 0.119. For the same compound, the activity, negative = inhibition in test [3] (setting [8]) is 3.45% (inactive); in [3] (setting [9]), 5.92% (inactive). Moreover, the Potency entry in the test with 3D7, in the test with 7G8, in the test on AA1029, with AS120, in the test on ATS189 and with ATS95 was “inactive” throughout. In addition, the Potency result in the test on C2A, with CP185, with CP191, in the test on CP192, with CP194 and in the test with CP201 was “inactive” in each case.
